Molecules are shown by their SMILES. The panel holds about 83,000 compounds, 20% with a hit somewhere; the sample as a whole holds those more often.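 Values shown are percent growth following 48 h exposure of cells in 96-well plates to a single concentration of compound; below 10 was considered active.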 Activity calls are given as the source filed them.

The source of these data is PubChem BioAssay (NCI).

The test system of the assay is SR leukemia. The assay is described as follows: NCI-60 one-dose screen, 48 h (100 = growth as untreated, 0 = no growth, -100 = all killed). The conditions noted are these: 10 µM.
With `COc1cc(/C=C/C(=O)c2ccc(C(F)(F)F)cc2)ccc1Oc1nc(Nc2ccc(F)cc2)nc(N(C)C)n1`, the growth was 30.4% (inactive).

Consider `Cc1ccc(/C=C/C(=O)c2ccc(NC(=O)CSc3nnc(-c4c[nH]c5ccccc45)n3-c3ccccc3)cc2)c(C)c1`, for which the growth was 41.6% (inactive). In the case of `COc1ccc(/C=C/C(=O)c2ccc(S(=O)(=O)NCCNc3nc(Nc4ccc(F)cc4)nc(N(C)C)n3)cc2)cc1`, the growth is 3.4% (active).

For `N#Cc1c(-c2ccc(Cl)cc2)cc(-c2ccccc2)nc1OCc1ccccc1`, the growth is 42.2% (inactive). The figure for `Nc1nnc(-c2c[nH]c3ncccc23)c(-c2c[nH]c3ccc(Br)cc23)n1` is 19.1% (inactive); for `CC(=O)OC[C@@]1(C)C2CC[C@]3(C)C(CC=C4C5CC(C)(C)CC[C@]5(C(=O)Nc5ccccc5)CC[C@]43C)[C@@]2(C)C[C@@H](OC(C)=O)[C@@H]1OC(C)=O` (some centres not stated) it is 17% (inactive); for `O=C(CSc1nnc(-c2c[nH]c3ccccc23)n1-c1ccccc1)Nc1ccc(C(=O)/C=C/c2cccc([N+](=O)[O-])c2)cc1` it is 75.2% (inactive).

Regarding `C/C(=C\c1ccc(O)cc1O)c1ccc2ccc(O)cc2[o+]1`, the growth is 20.2% (inactive). The same measure for `CCCCOc1ccc(Nc2nc3ccccc3nc2Nc2ccc(OCCCC)cc2)cc1`: 80.1% (inactive); for `Nc1nc(Nc2ccc(Cl)cc2)nn1Cc1cccc(Br)c1`: 30.6% (inactive); for `COc1ccc(/C=N/N=C(\C)c2ccc3c(c2)Nc2ccccc2S3)cc1O`: 32.6% (inactive). For the compound `O=C(CSc1nnc(-c2c[nH]c3ccccc23)n1-c1ccccc1)c1ccc(Br)cc1`, the growth is 90.8% (inactive). Turning to `COC(=O)c1c(C(=O)OC)c2n(c1C)[C@@H]([C@@H](C)[C@H]1CC[C@H]3[C@@H]4CCC5=CC(=O)CC[C@]5(C)[C@H]4CC[C@]13C)SC2`, the growth was 17.9% (inactive). The figure for `COc1ccc(C(=O)/C=C/c2cc(C(F)(F)F)cc(C(F)(F)F)c2)cc1S(N)(=O)=O` is 5.52% (active); for `CCCn1c(O)c(N=Nc2nc(-c3cc4ccccc4oc3=O)cs2)c2cc(Br)ccc21` it is 101% (inactive); for `O/N=C(\CSc1nnc(-c2c[nH]c3ccccc23)n1-c1ccccc1)c1ccc(Br)cc1` it is 1.29% (active). The figure for `CC(=O)Oc1ccccc1C(=O)Oc1ccc(C(=O)/C=C/c2ccncc2)cc1` is 7.37% (active). The figure for `CC(=O)C1=C(C)NC(SCC(=O)Nc2ccc(S(=O)(=O)Nc3cc(C)on3)cc2)=NC1c1ccccc1` (configuration not stated) is 94.1% (inactive); for `COc1cc2c3c(n(CCCn4ccnc4)c(=O)c2cc1OC)-c1nc2c(cc1C3=O)OCO2` it is 13.8% (inactive). With `O=S(=O)(Nc1ncccn1)c1ccc(-n2c(-c3ccc(Br)cc3)nc(-c3ccccc3)c2-c2ccccc2)cc1`, the growth was 45.2% (inactive). Regarding `COc1ccc(-c2cc(C(=O)N=Nc3c(O)[nH]c4ccc(Br)cc34)c3ccccc3n2)cc1`, the growth is 3.37% (active). The figure for `CCOC(=O)CNC(=O)CN(Cc1ccccc1)C(=O)[C@@]1(C)CCC[C@]2(C)[C@H]3CC4C(C(C)C)=C[C@]3(CC[C@H]21)[C@@H]1C(=O)CCC(=O)[C@H]41` is 8.03% (active). Turning to `CC1(c2ccccc2)NC(=O)N(CC(=O)Nc2ccc(C(=O)/C=C/C=C/c3ccccc3)cc2)C1=O` (configuration not stated), the growth is 15.2% (inactive). As for `O=c1c2ccccc2nc(COc2ccccc2)n1/N=C/c1ccc(F)cc1`, the growth was 78.2% (inactive). The figure for `COc1ccc(-c2cc(-c3cc(C(=O)c4ccccc4)n4ccc(C)cc34)nc(N)c2C#N)cc1` is 86.7% (inactive); for `COc1cc(C2CC(c3ccc(C)cc3)=Nc3c(N)nc(N)nc3N2)ccc1Oc1nc(Nc2ccc(F)cc2)nc(N(C)C)n1` (configuration not stated) it is 0.613% (active).

On to `O=C(Nc1cccc(C(F)(F)F)c1)c1cncc(C#Cc2cnc3ccc(N4CCOCC4)nn23)c1`, for which the growth is -1.17% (active).

As to `CC(=O)Nc1ccc(-c2cn(-c3cccc(C(=O)Nc4ccc(F)c(C(F)(F)F)c4)c3)nn2)cn1`, the growth was 34.6% (inactive). The figure for `CN(C(=O)c1ccc(C(F)(F)F)cc1C(F)(F)F)c1sc2c(c1C#N)CCC(=O)C2` is 1.6% (active); for `C#CCNC(=O)CCC(=O)OC[C@]12CC[C@@H](C(=C)C)[C@@H]1C1CC[C@@H]3[C@@]4(C)CCCNC(C)(C)[C@@H]4CC[C@@]3(C)[C@]1(C)CC2` (some centres not stated) it is -7.1% (active); for `COc1ccc2[nH]cc(/C=N/Nc3ccc(Br)cn3)c2c1` it is 3.07% (active).

For `[2H]C([2H])([2H])Oc1ccc2ncc(C#Cc3cncc(C(=O)Nc4ccc(CN5CCN(C)CC5)c(C(F)(F)F)c4)c3)n2n1`, the growth is -9.99% (active).

As for `COc1ccc(CN2[C@H](C(=O)NCc3ccc(C(=O)NO)cc3)Cc3c([nH]c4ccccc34)[C@H]2C2CC2)cc1`, the growth was 25.5% (inactive). `O=c1cc(-c2ccccc2)oc2cc(OCCCCNCc3ccccc3)cc(O)c12`: the growth was -29.7% (active). `O=c1[nH]c2ccccc2cc1CSc1ccc(Nc2nccc(-c3ccc(C(F)(F)F)cc3)n2)cc1`: the growth is 64.7% (inactive). As to `CN(C)c1ccc(/C=C/c2nc3ccccc3c(=O)n2CC(=O)Nc2ccccc2)cc1`, the growth was 75.5% (inactive).

As for `Cc1ccc(-c2nc(Nc3ccc(C)c(S(N)(=O)=O)c3)c3ccccc3n2)cc1`, the growth is 3.79% (active).
